Rows were chosen to be rich in hits. Some 12% of all compounds tested hit in one or more screens of this group.
L3MBTL1 block: blocks human L3MBTL1; AlphaScreen L3MBTL1–H3K9me1 peptide binding; 230,000 compounds, 0.66% hits; AID 485360; Potency, µM (doses to about 57.1 µM), without a hit: at the highest dose activity, negative = inhibition, most hits filed as inhibitors; further: on the % scale 0 is the no-effect control and ±100 the full control effect; nearly all actives have a fitted effect of over 60% in size
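L3MBTL1 (50 nM) pre-complexed 30 min with biotinylated H3(1-15)K9me1 peptide (75 nM), then compounds added for 30 min at room temperature; AlphaScreen streptavidin donor/nickel chelate acceptor beads (10 ug/mL final) read after 30 min dark incubation.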
HP1b binding inh: HP1-beta chromodomain-methylated histone interaction inhibition; P83916; AlphaScreen HP1-beta / biotin-H3K9me3 peptide binding; Potency, µM (doses to about 114 µM), inactives show at the highest dose activity change, negative = inhibition, actives largely listed as inhibitors; 390,000 compounds, 0.56% hits; AID 540317; further: nearly all actives have a fitted effect of over 70% in size
Target sequence (P83916 whole entry, looked up): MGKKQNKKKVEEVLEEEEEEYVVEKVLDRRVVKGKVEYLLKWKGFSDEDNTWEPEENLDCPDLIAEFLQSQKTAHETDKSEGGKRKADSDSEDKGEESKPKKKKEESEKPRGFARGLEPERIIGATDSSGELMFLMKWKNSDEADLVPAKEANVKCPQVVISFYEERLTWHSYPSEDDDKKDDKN
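AlphaScreen: HP1-beta (50 nM) preformed 30 min with biotin-H3(1-18)K9me3 peptide (50 nM) in PBS pH 7.4, 0.01% Tween-20. Compound added for 30 min at RT, then streptavidin donor/nickel chelate acceptor beads (10 ug/mL) for 30 min.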
BAZ2B block: BAZ2B (human) inhibition; AlphaScreen BAZ2B-H3K14Ac peptide displacement; Potency, µM (top dose mostly 114 µM), for inactives: at the highest dose activity change, negative = inhibition, hits mostly inhibitors; 360,000 compounds, 4.4% hits; further: on the % scale 0 is the no-effect control and ±100 the full control effect; nearly all actives have a fitted effect of over 60% in size
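Protein-peptide AlphaScreen: BAZ2B 50 nM, b-H3K14Ac 50 nM, 1x PBS pH 7.4 + 0.01% Tween-20. Preincubation 30 min RT; cpd 30 min RT (top 110 uM); beads 20 min RT, light-protected.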
JMJD2A Tudor inh: inhibitors of human JMJD2A Tudor domain. 390,000 compounds, 4.4% hits. AlphaScreen JMJD2A-Tudor / H3K4me3 peptide binding. AID 504339. Potency, µM (top dose mostly 114 µM), without a hit: top-dose activity change, negative = inhibition, most hits filed as inhibitors; further: on the % scale 0 is the no-effect control and ±100 the full control effect; nearly all actives have a fitted effect of over 50% in size
Sfp PPTase inh: inhibitors of Bacillus subtilis Sfp phosphopantetheinyl transferase; Potency, µM, for inactives: largest response in the series, negative = inhibition, most hits filed as inhibitors; Biochemical Sfp PPTase activity, qHTS; 310,000 compounds, 3.5% hits; AID 1490; Q9F4F7;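 further: the enzyme is Sfp with the accession as filed and its product quenches rhodamine fluorescence; 0% = enzyme reaction without inhibitor and -100% = no enzyme wells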
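With Hepes-Na pH 7.6 buffer containing 10 mM MgCl2, Sfp (15 nM) modified BHQ-2-YbbR (12.5 uM) using rhodamine-CoA (5 uM). Two reads 30 minutes apart at 525/598 nm yielded each well's rate.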
G9a inh: inhibitors of human histone lysine methyltransferase G9a; Q96KQ7; G9a H3K9 monomethylation, AlphaScreen, 2 h; Potency, µM (series often up to 102 µM), inactives show top-dose activity, negative = inhibition, usual class: inhibitors; 350,000 compounds, 8.8% hits; further: on the % scale 0 is the no-effect control and ±100 the full control effect; nearly all actives have a fitted effect of over 75% in size
Target sequence (Q96KQ7 913-1193 limits assumed): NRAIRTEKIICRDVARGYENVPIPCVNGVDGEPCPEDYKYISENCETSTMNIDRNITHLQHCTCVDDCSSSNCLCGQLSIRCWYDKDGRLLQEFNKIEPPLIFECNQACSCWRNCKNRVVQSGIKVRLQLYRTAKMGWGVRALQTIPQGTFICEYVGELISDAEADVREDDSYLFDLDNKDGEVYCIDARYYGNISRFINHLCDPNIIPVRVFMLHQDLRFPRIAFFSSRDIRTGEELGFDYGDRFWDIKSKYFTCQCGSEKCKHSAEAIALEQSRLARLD
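G9a (20 nM) preincubated 15 min RT with compounds, then 500 nM biotinylated H3K9 peptide and 20 uM SAM added; 2 h RT reaction. Monomethyl-H3K9 product detected by AlphaScreen with anti-H3K9me1 antibody, streptavidin donor and anti-rabbit IgG acceptor beads.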
* marks the source's active call; other numbers are inactive results; ? = inconclusive; / = no result given; [ ] = remark or other dose. The call rests on the fitted dose curve; in most records, active means well fitted curve in the direction sought with a large enough effect; inconclusive means small, poorly fitted or top-dose-only effect, or another doubt; inactive means no such curve, though single readings can be large; an effect the other way counts as inactive or inconclusive. Potency means the concentration at half of the fitted maximal effect.

SMILES	L3MBTL1 block	HP1b binding inh	BAZ2B block	JMJD2A Tudor inh	Sfp PPTase inh	G9a inh
Cc1cc(C)nc(NS(=O)(=O)c2ccc(NC(=O)C3(c4ccccc4)CCCC3)cc2)n1	7%	10%	0%	-20%	12%	56µM*
Cc1ccc(/C=N/n2cc(-c3ccccc3)[nH]c2=S)s1	/	31%	-26%	?	32µM*	?
Cn1c(=O)[nH]c(=O)c2c1nc(NCCO)n2CCOc1ccccc1	-5%	48%	6%	5%	20%	57%
O=C(c1ccccc1Br)N(Cc1ccccc1)c1ccccc1	/	63%	0%	41%	-3%	13%
CC(=O)N1CCN(C(=S)NC(=O)c2ccc(S(=O)(=O)N3CCOCC3)cc2)CC1	0%	-27%	50µM*	50µM*	?	?
O=C(NCc1n[nH]c(=S)n1-c1ccc([N+](=O)[O-])cc1)c1ccc(S(=O)(=O)N2CCOCC2)cc1	/	22%	-7%	56µM*	-1%	7.1µM*
COc1ccc([C@@]2(C(C)C)ON(c3ccccc3C(F)(F)F)C2=O)cc1	40%	170%	71%	59%	/	4%[0.501 µM]
CCOc1ccc(-c2c(C)nn3c(C)c(C(=O)Nc4cc(C)cc(C)c4)cnc23)cc1OCC	/	-11%	-15%	-9%	/	14%[59 µM]
COc1cccc(NC(=O)Cn2cc(C(=O)c3ccc(C)cc3)c(=O)c3cc(OC)ccc32)c1	-3%	21%	-32%	?	/	?
COc1cc2cc(C(c3nnnn3C3CCCC3)N3CCc4ccccc43)c(=O)[nH]c2cc1OC (stereo not drawn)	-1%	26%	-11%	-11%	-10%	45µM*
N#C/C(=C/c1cn(-c2ccccc2)nc1-c1cccc(S(=O)(=O)N2CCCC2)c1)C(=O)NCc1ccco1	?	-2%	-34%	-18%	-12%	50µM*
Cn1c(=O)n(C)c2cc(NS(=O)(=O)c3ccccc3)c(NCc3ccccc3)cc21	/	?	50µM*	?	/	11µM*
Nc1ccccc1-c1ccc([N+](=O)[O-])cc1	/	-25%	/	-28%	/	/
CCOC(=O)c1c(S(=O)(=O)N2CCC(C(=O)Nc3ccc(C)cn3)CC2)c(C)n(C)c1C	/	13%	-3%	-12%	/	-37%[59 µM]
CC1CCCC2(C1)NC(=S)N(c1ccccc1)N2 (stereo not drawn)	15%	51%	-4%	79µM*	50µM*	?
O=S(=O)(O)c1cccc2cccnc12	/	23%	/	?	/	/
CCn1c(SCc2cccc(Br)c2)nnc1-c1nonc1NC(C)=O	/	57%	1%	6%	/	0%[59 µM]
O=C(CC1Oc2ccccc2NC1=O)NCc1ccccc1 (stereo not drawn)	0%	4%	-2%	?	7%	7%
CCCN(C(=O)COC(=O)CSc1ccc([N+](=O)[O-])cc1)C1CCS(=O)(=O)C1 (stereo not drawn)	1%	?	-3%	56µM*	/	22%[12.7 µM]
C[C@H]1CCC(=O)N([C@H](CSc2ccc(Br)cc2)Cc2ccccc2)CC1	4%	48%	0%	9%	/	-1%[0.501 µM]
CCOC(=O)c1[nH]c2ccccc2c1NC(=O)CC(C)(C)C	/	41%	0%	-10%	-7%	50µM*
COc1cc2ccccc2cc1C(=O)Nc1ccc(Cl)c(-c2nc3ccccc3o2)c1	/	29%	3%	-10%	/	-9%[59 µM]
COc1ccc2sc(N(CCN(C)C)C(=O)c3ccc4ccccc4c3)nc2c1	/	-14%[57 µM]	?	40µM*	-11%	40µM*
COc1ccc(C2NN=C(c3ccc(C)cc3)S2)cc1 (stereo not drawn)	/	18%	11%	-12%	9%	32µM*
Cc1cc(C)cc(NC(=O)NCc2noc3ccccc23)c1	/	4%	-23%	-17%	/	4%[59 µM]
SMILES	L3MBTL1 block	HP1b binding inh	BAZ2B block	JMJD2A Tudor inh	Sfp PPTase inh	G9a inh
CC1=C(C(=O)OCc2ccccc2)C(c2cccc(Br)c2)NC(=O)N1 (stereo not drawn)	4%[2.29 µM]	26%	7%	-5%	32%	-10%[0.501 µM]
O=C1CCc2cc(NS(=O)(=O)c3ccc(Cl)cc3)cc3c2N1CC3	1%	12%	7%	-7%	/	-37%[59 µM]
Cc1cc(/C=N/NC(=O)C(O)(c2ccccc2)c2ccccc2)c(C)n1-c1cccc(C(=O)O)c1	?	-4%	56µM*	?	40µM*	40µM*
Cc1c(N=C2NN=C(c3c[nH]c4ccccc34)CS2)c(=O)n(-c2ccccc2)n1C	-13%	22%	-28%	?	?	45µM*
O=C(CCN1C(=O)/C(=C/c2ccco2)SC1=S)Nc1ccc(O)cc1C(=O)O	/	18µM*	50µM*	28µM*	-18%	28µM*
O=C1CCCC2=C1C(c1cccc(O)c1)C1=C(N2)c2ccccc2C1=O (stereo not drawn)	2%	4%	-26%	-11%	-15%	32µM*
CCCOc1cccc(C2C(C(=O)c3ccc(C)o3)=C(O)C(=O)N2CCN2CCOCC2)c1 (stereo not drawn)	/	47%	-33%	-1%	2%	45µM*
O=C1NC2(NN1c1ccccc1)C1CC3CC(C1)CC2C3 (stereo not drawn)	/	23%	13%	2%	14%	?
Cc1cc(C)c(C)c(C(=O)CSc2nnc(C)c(=O)[nH]2)c1C	/	/	-5%	/	?	50µM*
CC1(C)OC(c2ccccc2)=C/C(=C/C=Nc2ccccc2)O1	-3%	-11%	?	?	2%	?
Oc1cccc(-c2nc3ccccc3s2)c1	/	59%	9%	-2%	0%	?
COc1ccc(/C=N/NC(=O)c2cc(OC)c(OC)c(OC)c2)cc1CN1CCc2cc(OC)c(OC)cc2C1C (stereo not drawn)	/	10%	-16%	-25%	17%	?
C#CCOCCOCCOCCNc1nc(N2CCN(C(=O)[C@H](CCC(=O)O)n3cc([C@@H](N)[C@H](C)CC)nn3)CC2)nc(N2CCN(C(=O)[C@H](CCC(=O)O)n3cc([C@@H](N)CC(N)=O)nn3)CC2)n1	-18%	20%	/	56µM*	/	/
CCCCC(=O)NC(c1ccc(N(CC)CC)cc1)c1ccc2cccnc2c1O (stereo not drawn)	?	20%	45µM*	?	17%	-10%
OC(CNCCc1ccc(Cl)cc1)COCc1ccco1 (stereo not drawn)	-2%	?	?	7.1µM*	-27%	22µM*
CC1(C)CC(=O)C(CS(=O)(=O)c2ccccc2)=C(O)C1	/	28%	-10%	4%	50µM*	?
CC(Oc1ccc(S(=O)(=O)N2CCCC2)cc1[N+](=O)[O-])C(=O)N(C)c1ccccc1 (stereo not drawn)	-7%	24%	-1%	-6%	/	-12%[2.33 µM]
CCOC(=O)c1oc2ccccc2c1COC(=O)CNC(=O)c1ccco1	1%	19%	7%	-9%	/	4%[12.7 µM]
COc1ccc(C)cc1Nc1n[n+](-c2ccccc2)c(-c2ccc(OC)c(OC)c2OC)s1	-5%	-3%	?	?	-28%	/

High-throughput results from PubChem BioAssay.
